In the library only some 3.4% were active in any assay of this set; here they are far more common.
TEAD-YAP inh = TEAD-YAP interaction inhibition; HEK-TIYL cells, TEAD-Gal4/YAP UAS-luciferase luminescence; inhibition, % at 9.12 µM; hit rate 1.4% among 640,000; AID 1259422; in the data active means inhibition above about 32%;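 further: 0% = median of test compound wells and 100% = reference inhibitor wells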
GPR151 activ = activators of human GPR151; AID 1508602; activation, % at 11.2 µM; PathHunter beta-arrestin GPR151 cells, luminescence; Q8TDV0; hit rate 1% among 650,000; in the data active means activation above about 4.9%;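 further: 0% = median of compound wells and 100% = cells with positive control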
FBW7 act = human FBW7 E3 ligase activation, primary screen; normalized activity (activation), % at 26.1 µM; AID 1259310; AlphaScreen FBW7–phospho-cyclin E peptide binding, activator screen; hit rate 0.13% among 650,000; in the data active means normalized activity above about 1.9%;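 further: purified mutant Fbw7 with reduced substrate affinity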
MITF primary = human MITF inhibition, primary screen; hit rate 0.91% among 650,000; AID 1259374; AlphaScreen MITF homodimerization, bead proximity signal; inhibition, % at 2.6 µM; in the data active means inhibition above about 50%;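 further: 0% = vehicle wells with protein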
Target sequence (O75030 whole entry, looked up): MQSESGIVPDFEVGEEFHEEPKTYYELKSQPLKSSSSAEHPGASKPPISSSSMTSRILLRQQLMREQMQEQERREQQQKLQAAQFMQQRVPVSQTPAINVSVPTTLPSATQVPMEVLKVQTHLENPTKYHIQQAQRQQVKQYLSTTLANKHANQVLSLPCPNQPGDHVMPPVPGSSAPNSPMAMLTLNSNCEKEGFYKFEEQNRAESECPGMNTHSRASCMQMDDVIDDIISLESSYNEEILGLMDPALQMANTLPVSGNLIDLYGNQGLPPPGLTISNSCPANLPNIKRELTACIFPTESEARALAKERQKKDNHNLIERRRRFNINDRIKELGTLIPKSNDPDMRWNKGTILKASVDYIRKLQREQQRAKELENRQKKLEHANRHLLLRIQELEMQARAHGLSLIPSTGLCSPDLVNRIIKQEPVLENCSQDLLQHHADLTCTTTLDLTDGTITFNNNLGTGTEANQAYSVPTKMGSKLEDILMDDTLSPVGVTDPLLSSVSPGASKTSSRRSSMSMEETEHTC
* hit, by the source's call; . = no result shown.

SMILES	TEAD-YAP inh	GPR151 activ	FBW7 act	MITF primary
COc1ccc(OC)c(-n2c(C)cc(/C=C3/C(=N)N4OC(C)=CC4=NC3=O)c2C)c1	48.4*	-0.5	0.1	12.6
COc1cc(S(=O)(=O)Nc2cccc3cn[nH]c23)ccc1F	52.4*	-0.6	0.3	-6.2
CN(C)c1cccc(NC(=O)c2ccc(C(C)(C)C)cc2)c1	-91.3	0.5	-0.2	-4.2
N#Cc1nc(-c2cccc(Cl)c2)oc1N1CCN(C(=O)c2ccc(Cl)cc2)CC1	-6.7	4.6	-0.1	-6.5
COc1ccc(-c2cc(N)n(S(=O)(=O)c3ccc(F)c(C)c3)n2)c(OC)c1	5.5	1.4	0.2	11.5
CSCCC(NS(=O)(=O)c1ccc2c(c1)OCCO2)C(=O)OCC(=O)C(C)(C)C (stereo unspecified)	1.8	0.0	-0.3	-0.5
Cc1nn(C)c(C)c1-c1nc(NCCN2CCOCC2)c2ncn(-c3ccccc3)c2n1	20.8	-0.4	0.0	18.1
COc1cccc(C2=CC(c3cc(Br)ccc3F)n3ncnc3N2)c1 (stereo unspecified)	47.1*	0.2	0.0	1.0
C/C(CC(=O)Nc1ccc(C)cc1)=N\NC(=O)c1cccc(O)c1	35.1*	-2.9	0.3	9.4
Oc1ccc(CCNc2nc(Nc3nccc4ccccc34)nc3c2ncn3-c2ccsc2)cc1	66.3*	1.3	0.1	10.1
COc1ccc(/C=N/NC(=O)c2ccccc2O)cc1Cn1cc([N+](=O)[O-])cn1	-8.3	-0.9	0.1	0.1
O=C(N/N=C/c1ccc(F)c(Br)c1)c1ccncc1	-8.4	0.0	0.1	-2.5
CC(C)N(CCNc1nc(Nc2ccc(N3CCOCC3)cc2)nc2c1ncn2-c1ccccc1)C(C)C	13.1	-1.2	-0.2	10.0
O=C(Nc1cc(-c2ccccc2Oc2cccc(F)c2)ccn1)C1CCOC1 (stereo unspecified)	33.4*	2.3	1.1	49.6
O=C(CCl)Nc1ccc(OC(F)F)cc1	35.0*	-0.2	-0.2	11.5
CN(CCc1ccccc1)C1CCCN(Cc2cccnc2)C1 (stereo unspecified)	10.2	-1.3	0.4	7.9
C=CCc1cccc2cc(C(=O)Nc3cccc(O)c3)c(=O)oc12	57.9*	-0.7	0.3	18.9
CCOCCn1c(=NC(=O)c2cccc(OC)c2OC)sc2ccccc21	74.2*	-4.6	0.0	10.6
COc1ccc(S(=O)(=O)OCC(F)(F)[N+](=O)[O-])cc1Br	44.1*	1.2	-0.1	-0.8
NC(=O)c1ccccc1NC(=O)c1ccc(CN2CCOCC2)cc1	36.1*	-0.1	-0.2	24.0
CC(C)c1ccc(OCC(=O)Nc2ncn[nH]2)c(Br)c1	63.2*	-3.7	0.2	8.8
CCOC(=O)c1cnc2cc(Cl)c(OC)cc2c1NCCC1=CCCCC1	7.8	-2.0	0.1	9.2
O=C(Nc1cc(C(F)(F)F)ccc1Cl)c1ccc(F)cc1	-0.2	-0.3	0.3	27.1
COc1ccc(C(=O)N/N=C/C2CC3CCC2C3)cc1OC (stereo unspecified)	8.3	0.7	0.1	1.9
CCC(=O)NC(c1ccc(OC)cc1)c1c(O)ccc2ccccc12 (stereo unspecified)	51.8*	-0.2	-0.2	-11.7
SMILES	TEAD-YAP inh	GPR151 activ	FBW7 act	MITF primary
O=C(O)c1cc(-c2ccc(O)c(O)c2)nc2n[nH]c(-c3ccc(F)cc3)c12	1.4	-0.4	-0.1	20.2
N#CC1=C(N)Oc2c(sc3ccccc23)C1c1cccc([N+](=O)[O-])c1 (stereo unspecified)	53.1*	1.3	-0.1	6.3
CC(=O)NC(c1ccc(C(C)C)cc1)c1cc([N+](=O)[O-])c2cccnc2c1O (stereo unspecified)	7.4	0.2	-0.5	7.0
CCN(CC)S(=O)(=O)c1cccc(C(=O)Oc2cccc(NC(=O)c3ccc(OC)cc3)c2)c1	66.2*	-2.4	-0.1	-3.7
COc1ccc(N=c2scc(-c3ccccc3)n2CCO)cc1	-24.3	2.1	-0.1	-2.7
COc1ccc(C(=O)/C=C2\NC(=O)CS2)cc1	-31.2	-2.7	-0.2	-5.0
CC1(C)Cc2nc3sc4c(=O)n(CC(=O)c5ccc(Cl)cc5)cnc4c3cc2CO1	3.9	-0.8	-0.1	8.3
Cc1ccccc1CNC(=O)CC1C(=O)NCCN1Cc1ccc(F)cc1Cl (stereo unspecified)	13.7	-0.1	0.0	6.4
COc1ccc(CNc2nc3ccc(-c4ccncc4)cc3s2)cc1	-39.6	-0.4	60.2*	30.4
COCCSc1nsc(NC(=O)Nc2cccc(C(C)=O)c2)n1	32.8*	0.4	0.0	2.7
Cc1cc(C2C(C#N)=C(N)N(N(C)C)C3=C2C(=O)CC(c2ccccc2)C3)c(C)s1 (stereo unspecified)	55.4*	-0.3	0.1	-7.2
CC1=CC(=O)OC1Cc1ccncc1 (stereo unspecified)	40.6*	0.3	0.0	-8.4
Cc1ccc(C(=O)NC(=S)NCC(=O)c2ccccc2)cc1	-17.5	2.7	0.0	-8.1

Screening data deposited in PubChem BioAssay by The Scripps Research Institute Molecular Screening Center.
